What follows are sequences tested on THRa homodimer (NR concentration 90 nM) (assay: PBM binding z-score (relative to random genomic background probes); higher = stronger binding; sequences stand for … in GC…GCGATTGACAGCGTAGAATGAAGG).
Procedure, shortened: (§1)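 Each nuclear receptor dimer, without ligand, was incubated for 1 h on custom Agilent 4×180K protein-binding microarrays. Binding was detected with antibodies against each partner (one per run), and scanned fluorescence was regression-normalized. The binding z-scores are referenced to random human genomic background probes.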
Sequence TCATATAGGTAAAAGTTGAAAGTCGGTGTGGTAA has a PBM binding z-score of -0.0355. TGAATGAGGTTGAAGATCAGGGAACGTGGCGTCG was tested, and the PBM binding z-score was -0.42. In the case of AAATGTAGGTTACATCCGGGTCATTCAGGCTATG, the PBM binding z-score was 2.22. Sequence GCATATAGGTAATCCAAGGTGAAAGTCCGATTGT has a PBM binding z-score of 1.35. For CCTTACGGGTCACTGAAAGGTTATAGCATTTGGA, the PBM binding z-score was 0.371. Work on GCGACTGGGGCAAACCAGGTTACCATAAGGTTGG yielded a PBM binding z-score of 0.684. For AGTCAAAGTTCATCTAGGTAACGTCAGATATGCT, the PBM binding z-score was 0.387. With TCTTGTAGATCAATAGAGGTTATGAAAGTGCGCT the PBM binding z-score was -0.187. TCATATAGGTAAAAGCTGAAAGTCGGTGTGGTAA was tested, and the PBM binding z-score was -0.715. GGGACTGGGGCAAAGCAGGTTACCATAAGGTTGG was tested, and the PBM binding z-score was 1.32. With CTCGAAAGGTCGTGCTCAGGTGAGAATACCAAAC the PBM binding z-score was 1.14. Sequence TCGAGAAGGTTAGTCGGGGCATTCAGCCAACATA has a PBM binding z-score of 0.0413. For TCTTCTAGATCAAAGGTTAAGAAAGCCGAAGCCT, the PBM binding z-score was -0.597. For ATATGTAGGTTAGCTGGGGTCGTTCAGACTAGGC, the PBM binding z-score was 1.18. In the case of AGAATGAGGTTACCAAAGATAAGGGAAACGCTTG, the PBM binding z-score was 0.618. With CCTCGGAGGACAGAAGCTCAGAGCTGTCCGCTTT the PBM binding z-score was -1.12. In the case of GATACAGGGACAAGGCCAGAGTACGCGTATTGAT, the PBM binding z-score was 0.292. GTTAGTTGGTCAGTAAAAGGTCACACACCGGTCG was tested, and the PBM binding z-score was 2.18.

What follows are sequences tested on VDR homodimer (NR concentration 270 nM) in the same assay as above.
Procedure, shortened: as §1
Work on GCGGCTAGGTCAGGTTGGTCAGCTAACGGGTACG yielded a PBM binding z-score of 0.247. For TCTAGCAGGCCAGAGGGTCACTCATGAGGTACGG, the PBM binding z-score was 0.736. With ACTTACGGGTCAACGAGGTTATCGCACGCGTATA the PBM binding z-score was 4.34. For CTCGAAAAGTCGGTTGAGGTGAGTATACGGATAA, the PBM binding z-score was -0.144. AGATTGAGGTTATTAAGATCAGGGAATTGCGGTC was tested, and the PBM binding z-score was 1.49. Work on CATACAGGGTCAGCTAGGCCAGAGGAGGGACGGC yielded a PBM binding z-score of 1.36. GCTTGCAGGCCATTTGGGTCACTCAATGACGGGC showed a PBM binding z-score of 0.751. Sequence TATACAGGGTCAAATGCCAGAGTACGAATGTCGA has a PBM binding z-score of 3.62. Work on TGAATGAGGTTAAGGATCAGGGAACGTGGCGTCG yielded a PBM binding z-score of 0.15. Work on TAGCCTAGGTCATGCGGGCCAGTGTAGTGTCGGC yielded a PBM binding z-score of 0.567. In the case of CGAGACAGGTGAGAAGGTAACTCAGCCTCGATTA, the PBM binding z-score was -0.621. CCTAATTGGTCAAGGTCACACACGCTATAGGTAC gave a PBM binding z-score of 3.38. CAAACTAGGTCACAGAGGTAAAAGTCCGTGCGTA was tested, and the PBM binding z-score was 2.01. In the case of CCGAGTAGGTTATGGGGAATTCAGGCAACGGTGA, the PBM binding z-score was 0.246. GCGACTGGGGCATCAGAAGGTTACCATAACTTAA was tested, and the PBM binding z-score was -0.299. Sequence TCTATTAGTTGAAGGGCAACTGACGAGTCCGTTT has a PBM binding z-score of 1.4. Sequence TGAATGAGGTTACAAGATCAGGGAACGTTGCAAA has a PBM binding z-score of 0.106. TCTTGTAGATCAAAGGTTAAGAATGCCGAAGCCT showed a PBM binding z-score of -0.101. ATCGAAAGGTCGACGAGGTGAATATACACCGTTT showed a PBM binding z-score of 1.84. CATACAGGGTCAGCTAGGCCAGAGTGGGGACGGC gave a PBM binding z-score of 1.59. TCATATAGATAAAGGTGAAAGTCGAACGATATGA was tested, and the PBM binding z-score was -0.308. CTAGAAAGGTCGGTTGAGGTGAGTATACGGATAA was tested, and the PBM binding z-score was 1.05. Work on TCATATAGGTAAAAGTTGAAAGTCGGTGTGGTAA yielded a PBM binding z-score of 0.425. TGAATGAGGTTGAAGATCAGGGAACGTGGCGTCG gave a PBM binding z-score of -0.192. For AAATGTAGGTTACATCCGGGTCATTCAGGCTATG, the PBM binding z-score was 3.16. GCATATAGGTAATCCAAGGTGAAAGTCCGATTGT was tested, and the PBM binding z-score was 0.0892. For CCTTACGGGTCACTGAAAGGTTATAGCATTTGGA, the PBM binding z-score was 1.14. GCGACTGGGGCAAACCAGGTTACCATAAGGTTGG showed a PBM binding z-score of -0.202. AGTCAAAGTTCATCTAGGTAACGTCAGATATGCT gave a PBM binding z-score of 5.66. With TCTTGTAGATCAATAGAGGTTATGAAAGTGCGCT the PBM binding z-score was 0.0483. For TCATATAGGTAAAAGCTGAAAGTCGGTGTGGTAA, the PBM binding z-score was -0.102. GGGACTGGGGCAAAGCAGGTTACCATAAGGTTGG was tested, and the PBM binding z-score was 0.624. CTCGAAAGGTCGTGCTCAGGTGAGAATACCAAAC was tested, and the PBM binding z-score was 0.913. For TCGAGAAGGTTAGTCGGGGCATTCAGCCAACATA, the PBM binding z-score was 1.2. TCTTCTAGATCAAAGGTTAAGAAAGCCGAAGCCT gave a PBM binding z-score of 0.119. ATATGTAGGTTAGCTGGGGTCGTTCAGACTAGGC showed a PBM binding z-score of 2.29. AGAATGAGGTTACCAAAGATAAGGGAAACGCTTG was tested, and the PBM binding z-score was 0.393. In the case of CCTCGGAGGACAGAAGCTCAGAGCTGTCCGCTTT, the PBM binding z-score was -0.819. With GATACAGGGACAAGGCCAGAGTACGCGTATTGAT the PBM binding z-score was 0.46. With GTTAGTTGGTCAGTAAAAGGTCACACACCGGTCG the PBM binding z-score was 2.3.
